How the values were obtained:
Test in all cases: log2 ratio of Biotin-Ahx-Ub-VS probe labelling (fragment/DMSO); higher = less target engagement (more negative = stronger competition), active = hit call of the paper (q ≤ 0.05, log2 ratio ≤ -1)
Conditions in all cases: compound concentration: 200 uM; treatment time: 3 h
USP19 = target: T1, USP19 (UniProt O94966)
T1 sequence (whole entry): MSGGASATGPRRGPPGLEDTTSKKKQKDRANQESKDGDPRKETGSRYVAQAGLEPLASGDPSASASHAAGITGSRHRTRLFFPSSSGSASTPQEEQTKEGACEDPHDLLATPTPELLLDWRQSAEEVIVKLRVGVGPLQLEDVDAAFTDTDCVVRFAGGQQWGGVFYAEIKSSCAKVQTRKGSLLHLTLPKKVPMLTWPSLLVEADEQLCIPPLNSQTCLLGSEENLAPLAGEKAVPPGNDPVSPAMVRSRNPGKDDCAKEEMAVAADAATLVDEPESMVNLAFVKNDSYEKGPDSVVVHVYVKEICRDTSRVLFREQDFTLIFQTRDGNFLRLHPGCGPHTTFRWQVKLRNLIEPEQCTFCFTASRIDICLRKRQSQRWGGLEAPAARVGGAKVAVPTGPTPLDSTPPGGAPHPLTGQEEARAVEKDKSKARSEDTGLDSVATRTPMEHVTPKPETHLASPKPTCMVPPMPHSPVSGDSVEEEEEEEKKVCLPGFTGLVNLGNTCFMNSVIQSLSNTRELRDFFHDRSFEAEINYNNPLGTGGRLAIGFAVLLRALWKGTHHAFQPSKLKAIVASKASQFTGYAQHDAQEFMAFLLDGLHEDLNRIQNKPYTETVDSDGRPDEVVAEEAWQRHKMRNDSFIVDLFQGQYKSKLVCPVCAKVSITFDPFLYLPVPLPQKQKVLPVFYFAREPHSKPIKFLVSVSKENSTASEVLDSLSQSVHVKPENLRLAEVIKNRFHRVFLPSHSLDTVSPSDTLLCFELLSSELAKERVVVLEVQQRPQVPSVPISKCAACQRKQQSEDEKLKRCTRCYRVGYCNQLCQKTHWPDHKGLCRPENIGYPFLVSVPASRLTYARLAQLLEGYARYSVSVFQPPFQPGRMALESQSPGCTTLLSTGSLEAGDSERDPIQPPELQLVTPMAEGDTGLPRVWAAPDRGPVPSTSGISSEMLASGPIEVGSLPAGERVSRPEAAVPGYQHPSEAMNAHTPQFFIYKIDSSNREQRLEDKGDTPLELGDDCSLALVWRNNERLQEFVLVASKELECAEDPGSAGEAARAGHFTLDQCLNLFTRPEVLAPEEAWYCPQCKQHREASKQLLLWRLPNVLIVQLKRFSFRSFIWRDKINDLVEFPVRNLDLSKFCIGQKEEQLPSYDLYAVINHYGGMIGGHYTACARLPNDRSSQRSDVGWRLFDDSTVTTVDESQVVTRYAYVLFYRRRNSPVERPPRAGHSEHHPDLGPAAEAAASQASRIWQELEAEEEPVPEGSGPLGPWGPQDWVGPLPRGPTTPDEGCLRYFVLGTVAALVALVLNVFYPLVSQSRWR
Outline: (§1)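 HEK293T lysate, 495 µg per sample in Tris/CHAPS/IGEPAL buffer with protease inhibitors, was treated in triplicate with fragment at 200 µM or vehicle for 3 h and then with Biotin-Ahx-Ub-VS at 0.5 µM final for 1 h. Labelled DUBs were NeutrAvidin-enriched, digested with LysC and trypsin, and run by diaPASEF LC-MS/MS. Spectronaut label-free quantities were global-median-normalised, and values are average log2 fragment/vehicle ratios by unpaired t-test on proteins with ≥2 unique peptides.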

USP24 = USP24 (UniProt Q9UPU5)
USP24, sequence (Q9UPU5 whole entry): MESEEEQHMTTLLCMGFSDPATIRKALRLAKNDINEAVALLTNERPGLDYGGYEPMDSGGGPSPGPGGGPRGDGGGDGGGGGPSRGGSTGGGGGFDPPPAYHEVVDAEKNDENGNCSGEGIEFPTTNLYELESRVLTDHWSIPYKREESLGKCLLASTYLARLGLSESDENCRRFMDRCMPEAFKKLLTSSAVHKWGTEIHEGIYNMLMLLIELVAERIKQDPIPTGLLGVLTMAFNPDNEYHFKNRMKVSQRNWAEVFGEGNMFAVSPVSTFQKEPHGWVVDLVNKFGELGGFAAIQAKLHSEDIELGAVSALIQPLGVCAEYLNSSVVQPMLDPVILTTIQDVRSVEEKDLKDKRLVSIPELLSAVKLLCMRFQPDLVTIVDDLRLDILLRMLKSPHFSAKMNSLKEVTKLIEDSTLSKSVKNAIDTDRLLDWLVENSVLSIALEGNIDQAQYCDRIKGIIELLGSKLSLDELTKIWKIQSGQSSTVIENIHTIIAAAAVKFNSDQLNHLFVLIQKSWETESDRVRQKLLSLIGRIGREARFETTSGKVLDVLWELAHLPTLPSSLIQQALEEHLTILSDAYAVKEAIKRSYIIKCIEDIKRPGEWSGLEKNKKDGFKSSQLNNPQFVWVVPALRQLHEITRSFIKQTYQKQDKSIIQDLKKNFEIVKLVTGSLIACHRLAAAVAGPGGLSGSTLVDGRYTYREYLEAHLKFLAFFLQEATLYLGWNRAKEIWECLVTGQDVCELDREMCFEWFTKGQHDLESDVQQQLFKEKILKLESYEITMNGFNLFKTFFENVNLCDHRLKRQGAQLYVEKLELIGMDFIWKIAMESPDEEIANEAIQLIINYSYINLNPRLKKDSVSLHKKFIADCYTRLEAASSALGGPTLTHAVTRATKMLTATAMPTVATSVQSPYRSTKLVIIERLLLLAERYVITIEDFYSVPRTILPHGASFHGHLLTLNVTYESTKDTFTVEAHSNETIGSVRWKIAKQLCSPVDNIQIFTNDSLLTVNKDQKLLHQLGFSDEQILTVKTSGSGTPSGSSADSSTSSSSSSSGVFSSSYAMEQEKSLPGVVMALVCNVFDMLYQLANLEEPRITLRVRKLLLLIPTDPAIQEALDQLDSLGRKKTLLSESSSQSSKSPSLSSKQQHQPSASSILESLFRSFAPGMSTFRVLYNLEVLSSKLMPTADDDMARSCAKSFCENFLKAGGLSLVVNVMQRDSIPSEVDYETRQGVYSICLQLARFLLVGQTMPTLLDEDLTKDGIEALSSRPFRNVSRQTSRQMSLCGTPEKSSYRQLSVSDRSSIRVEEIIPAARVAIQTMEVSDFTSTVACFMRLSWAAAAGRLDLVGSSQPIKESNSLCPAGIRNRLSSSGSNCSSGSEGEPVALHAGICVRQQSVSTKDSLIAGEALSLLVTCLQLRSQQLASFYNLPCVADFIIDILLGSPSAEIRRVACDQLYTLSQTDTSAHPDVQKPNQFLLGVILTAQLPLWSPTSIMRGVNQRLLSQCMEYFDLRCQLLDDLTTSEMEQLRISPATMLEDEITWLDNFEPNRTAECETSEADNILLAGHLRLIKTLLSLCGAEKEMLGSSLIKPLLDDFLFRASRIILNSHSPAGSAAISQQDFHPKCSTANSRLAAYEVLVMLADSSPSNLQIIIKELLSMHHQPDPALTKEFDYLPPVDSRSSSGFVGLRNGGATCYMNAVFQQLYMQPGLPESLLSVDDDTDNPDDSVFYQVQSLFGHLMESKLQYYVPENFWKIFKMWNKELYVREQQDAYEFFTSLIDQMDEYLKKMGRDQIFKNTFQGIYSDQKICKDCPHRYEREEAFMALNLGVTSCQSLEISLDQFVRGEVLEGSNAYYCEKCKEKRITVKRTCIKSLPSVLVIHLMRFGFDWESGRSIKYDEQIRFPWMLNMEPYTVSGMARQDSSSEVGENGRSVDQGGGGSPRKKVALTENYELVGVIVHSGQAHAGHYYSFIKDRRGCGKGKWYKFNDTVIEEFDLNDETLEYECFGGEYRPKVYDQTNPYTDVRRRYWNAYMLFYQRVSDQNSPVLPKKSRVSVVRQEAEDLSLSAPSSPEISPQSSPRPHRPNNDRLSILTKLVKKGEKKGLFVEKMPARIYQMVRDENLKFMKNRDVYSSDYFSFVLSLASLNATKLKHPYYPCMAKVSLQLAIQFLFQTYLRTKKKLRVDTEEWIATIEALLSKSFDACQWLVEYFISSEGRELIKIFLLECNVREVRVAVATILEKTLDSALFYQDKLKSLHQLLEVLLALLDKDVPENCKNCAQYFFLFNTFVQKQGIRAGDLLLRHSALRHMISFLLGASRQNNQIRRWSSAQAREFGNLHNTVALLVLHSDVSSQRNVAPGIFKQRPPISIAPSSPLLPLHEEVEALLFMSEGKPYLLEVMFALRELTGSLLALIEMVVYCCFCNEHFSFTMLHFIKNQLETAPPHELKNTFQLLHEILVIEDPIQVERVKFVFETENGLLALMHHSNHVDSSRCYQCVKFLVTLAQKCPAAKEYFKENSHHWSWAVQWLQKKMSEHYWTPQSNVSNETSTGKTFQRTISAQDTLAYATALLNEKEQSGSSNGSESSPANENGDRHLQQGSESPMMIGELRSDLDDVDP
Outline: as §1

USP25 = target: T2, USP25 (UniProt Q9UHP3)
T2 sequence (whole entry): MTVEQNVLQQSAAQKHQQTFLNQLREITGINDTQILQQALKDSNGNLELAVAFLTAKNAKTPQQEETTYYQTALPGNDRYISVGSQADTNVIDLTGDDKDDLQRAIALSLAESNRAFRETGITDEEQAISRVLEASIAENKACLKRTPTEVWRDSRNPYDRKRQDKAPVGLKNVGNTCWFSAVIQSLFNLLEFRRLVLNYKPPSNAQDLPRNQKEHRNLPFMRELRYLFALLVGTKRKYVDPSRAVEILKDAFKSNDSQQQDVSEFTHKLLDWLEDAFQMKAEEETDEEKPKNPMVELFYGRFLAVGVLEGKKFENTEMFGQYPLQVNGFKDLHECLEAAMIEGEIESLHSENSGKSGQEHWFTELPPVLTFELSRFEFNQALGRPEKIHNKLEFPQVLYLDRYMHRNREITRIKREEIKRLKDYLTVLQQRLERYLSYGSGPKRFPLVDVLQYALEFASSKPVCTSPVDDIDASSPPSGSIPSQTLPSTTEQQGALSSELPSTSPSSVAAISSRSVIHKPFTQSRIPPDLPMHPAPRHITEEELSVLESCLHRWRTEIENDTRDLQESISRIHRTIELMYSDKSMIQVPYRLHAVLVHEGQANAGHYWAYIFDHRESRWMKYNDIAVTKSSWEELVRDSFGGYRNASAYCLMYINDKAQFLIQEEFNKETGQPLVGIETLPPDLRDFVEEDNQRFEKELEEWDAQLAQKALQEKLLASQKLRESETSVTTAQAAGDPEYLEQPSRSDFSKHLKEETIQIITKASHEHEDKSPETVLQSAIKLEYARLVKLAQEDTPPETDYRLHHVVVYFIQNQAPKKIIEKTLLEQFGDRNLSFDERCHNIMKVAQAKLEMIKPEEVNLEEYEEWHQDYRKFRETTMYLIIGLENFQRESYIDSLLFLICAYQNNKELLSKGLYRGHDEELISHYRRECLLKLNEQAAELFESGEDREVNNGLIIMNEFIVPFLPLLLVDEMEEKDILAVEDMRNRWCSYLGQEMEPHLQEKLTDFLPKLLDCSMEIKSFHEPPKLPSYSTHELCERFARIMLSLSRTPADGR
Outline: as §1

USP28 = target: T3, USP28 (UniProt Q96RU2)
T3 sequence (whole entry): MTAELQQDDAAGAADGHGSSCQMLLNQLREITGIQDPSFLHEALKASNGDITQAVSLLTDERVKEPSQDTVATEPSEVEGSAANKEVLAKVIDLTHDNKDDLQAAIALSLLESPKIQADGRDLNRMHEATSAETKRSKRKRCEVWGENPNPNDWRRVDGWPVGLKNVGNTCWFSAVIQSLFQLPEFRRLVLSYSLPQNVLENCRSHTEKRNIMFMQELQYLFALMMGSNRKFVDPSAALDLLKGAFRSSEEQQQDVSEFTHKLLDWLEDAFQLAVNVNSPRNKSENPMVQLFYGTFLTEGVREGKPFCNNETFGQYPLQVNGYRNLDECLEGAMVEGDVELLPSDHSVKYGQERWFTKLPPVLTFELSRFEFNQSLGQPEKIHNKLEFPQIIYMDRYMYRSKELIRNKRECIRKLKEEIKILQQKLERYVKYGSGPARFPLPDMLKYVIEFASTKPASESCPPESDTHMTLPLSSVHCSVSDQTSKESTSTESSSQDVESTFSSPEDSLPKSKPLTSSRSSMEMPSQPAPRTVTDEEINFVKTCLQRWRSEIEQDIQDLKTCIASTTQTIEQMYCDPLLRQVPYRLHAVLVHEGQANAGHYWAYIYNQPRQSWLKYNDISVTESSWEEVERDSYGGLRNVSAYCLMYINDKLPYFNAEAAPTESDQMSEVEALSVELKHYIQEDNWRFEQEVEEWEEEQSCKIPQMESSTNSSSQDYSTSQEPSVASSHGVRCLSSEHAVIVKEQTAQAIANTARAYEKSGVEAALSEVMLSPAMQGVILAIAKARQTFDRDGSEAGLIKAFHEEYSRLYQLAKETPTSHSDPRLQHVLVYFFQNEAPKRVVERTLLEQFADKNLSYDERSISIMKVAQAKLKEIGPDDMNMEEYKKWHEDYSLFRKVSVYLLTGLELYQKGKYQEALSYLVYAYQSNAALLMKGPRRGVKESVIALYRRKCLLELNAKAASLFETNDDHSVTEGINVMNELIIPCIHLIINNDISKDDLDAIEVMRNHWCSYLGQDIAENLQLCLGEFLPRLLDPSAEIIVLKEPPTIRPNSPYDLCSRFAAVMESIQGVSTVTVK
Outline: as §1

Measured: log2 ratio of Biotin-Ahx-Ub-VS probe labelling

O=C(CCl)NC1CCCCNC1=O (centres undefined)
inactive: USP19 -0.125 | USP24 -0.299 | USP25 -0.212 | USP28 -0.482
